For 9 compounds, growth results are on record in PubChem BioAssay (NCI).

Each structure is given as a SMILES string. Compounds without any hit were thinned out: in the full panel of roughly 83,000, 20% have a hit.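 Treatment: one concentration, 48 hours, 96-well format. Scoring: percent growth, with anything below 10 considered active.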 A number with no mark means an inactive call. The source made the active and inactive calls.

Some test systems named below: HCT-15 colon; HT29 colon; SNB-19 CNS; U251 CNS; PC-3 prostate; SK-MEL-5 melanoma; UACC-62 melanoma; LOX IMVI melanoma; SK-MEL-28 melanoma; SK-MEL-2 melanoma; SN12C renal; UO-31 renal; TK-10 renal; ACHN renal; CAKI-1 renal; A498 renal; CCRF-CEM leukemia; MOLT-4 leukemia; EKVX NSCLC.
Assay in all cases: NCI-60 one-dose screen, 48 h (100 = growth as untreated, 0 = no growth, -100 = all killed)
Holding throughout (conditions): 10 µM

Turning to `O=c1ccc2nc(-c3ccccc3)nn(-c3ccccc3)c-2c1`, the growth in the assay on HCT-15 colon was -75.9% (active); in the assay with HT29 colon, -53.5% (active); in the assay on SNB-19 CNS, 78%; with U251 CNS, 66.2%; in the assay with PC-3 prostate, 43.5%; in the assay with SK-MEL-5 melanoma, 19.8%. For the same compound, the growth was 30.1% with UACC-62 melanoma; -51.9% (active) with LOX IMVI melanoma; 26.4% in the assay on SK-MEL-28 melanoma; 44.9% in the assay with SK-MEL-2 melanoma; 40.2% in the assay with SN12C renal; -97.5% (active) in the assay on UO-31 renal. Besides, the growth was -95.9% (active) in the assay on TK-10 renal; -96% (active) in the assay with ACHN renal; -90.9% (active) with CAKI-1 renal; 84.4% with A498 renal; -16.3% (active) with CCRF-CEM leukemia; -37.9% (active) in the assay on MOLT-4 leukemia.
Take `c1ccc(CNc2nc(Nc3ccc(-c4nc5ccccc5[nH]4)cc3)c3cn[nH]c3n2)cc1`: the growth is 0.22% (active) in the assay on HCT-15 colon; -13.9% (active) in the assay with HT29 colon; 36.3% in the assay on SNB-19 CNS; -19.8% (active) with U251 CNS; 11.8% in the assay with PC-3 prostate; -96.4% (active) in the assay on SK-MEL-5 melanoma. The growth in the assay on UACC-62 melanoma is -40.9% (active); in the assay with LOX IMVI melanoma it was -42.1% (active); in the assay with SK-MEL-28 melanoma it was -8.67% (active); in the assay on SK-MEL-2 melanoma it was -59.2% (active); with EKVX NSCLC it was 18%; with UO-31 renal it was 29.9%. In addition, the growth in the assay on TK-10 renal was 20.4%; in the assay on ACHN renal it was -5.37% (active); with CAKI-1 renal it was 7.33% (active); in the assay with A498 renal, 27.6%; in the assay on CCRF-CEM leukemia, 9.8% (active); with MOLT-4 leukemia, -39.7% (active).
Regarding `COc1cc2c3c(cccc3c1)C(=O)N(CCN1CCCC1)C2=O`, the growth in the assay on HCT-15 colon was 20.1%; in the assay with HT29 colon, 0.567% (active); with SNB-19 CNS it was 31.7%; in the assay on PC-3 prostate, 14.3%; in the assay on SK-MEL-5 melanoma, -33.3% (active); in the assay on UACC-62 melanoma it was -34% (active). Further, the growth was -2.23% (active) with LOX IMVI melanoma; 19.1% with SK-MEL-28 melanoma; -8.39% (active) in the assay with SK-MEL-2 melanoma; 29.7% in the assay on SN12C renal; -3.17% (active) in the assay on UO-31 renal; -6.26% (active) in the assay with TK-10 renal. The growth in the assay with ACHN renal is 7.6% (active); with CAKI-1 renal, 14.2%; with A498 renal, -22.1% (active); with CCRF-CEM leukemia it was 18.9%; with MOLT-4 leukemia, 4.5% (active).
Regarding `Cc1ncc([N+](=O)[O-])n1CCOc1ccc(C(=O)/C=C/c2ccc(C(F)(F)F)cc2)cc1`, the growth was 38.1% in the assay with HCT-15 colon; 29.7% in the assay with HT29 colon; 69.7% in the assay with SNB-19 CNS; 51.7% in the assay with U251 CNS; 50.6% in the assay on PC-3 prostate; 67.5% with UACC-62 melanoma. The growth with LOX IMVI melanoma was 57.3%; with SK-MEL-28 melanoma, 88.2%; in the assay with SK-MEL-2 melanoma, 81%; with SN12C renal, 77.9%; in the assay with UO-31 renal, 40.6%; in the assay with ACHN renal it was 80.7%. Also, the growth with CAKI-1 renal is 81.3%; in the assay with A498 renal it was 74.5%; in the assay with CCRF-CEM leukemia it was 27.5%; in the assay on MOLT-4 leukemia it was 28.3%.
`O=C(Nc1cccc(-c2nc3ccccc3[nH]2)c1)c1cccc(NC(=O)c2ccco2)c1`: the growth is 50.9% in the assay with HCT-15 colon; 27.6% in the assay on HT29 colon; 89.4% in the assay on SNB-19 CNS; 61.8% in the assay with U251 CNS; 68.5% in the assay on PC-3 prostate; 43.4% in the assay with SK-MEL-5 melanoma. Besides, the growth is -71.7% (active) in the assay on UACC-62 melanoma; 41.8% with LOX IMVI melanoma; 30.3% in the assay with SK-MEL-28 melanoma; 101% with SK-MEL-2 melanoma; 79.1% with SN12C renal; 73.2% in the assay with UO-31 renal. For the same compound, the growth in the assay on TK-10 renal was 91.6%; with ACHN renal, 86%; with CAKI-1 renal it was 77.6%; with CCRF-CEM leukemia, 68.3%; in the assay with MOLT-4 leukemia it was 86.4%.
As for `CCOC(=S)Sc1ccc([N+](=O)[O-])cc1[N+](=O)[O-]`, the growth was 82.8% in the assay on HCT-15 colon; 0.214% (active) with HT29 colon; 90.4% with U251 CNS; 83.7% in the assay on PC-3 prostate; 88.4% with SK-MEL-5 melanoma; 99% in the assay with UACC-62 melanoma. Besides, the growth with LOX IMVI melanoma is 14.3%; with SK-MEL-28 melanoma it was 67.5%; with SK-MEL-2 melanoma, 91.4%; with EKVX NSCLC, 98%; in the assay on UO-31 renal, 78.1%; in the assay on ACHN renal, 60.4%. The growth in the assay with CAKI-1 renal is 29.9%; with A498 renal it was 88.2%; in the assay on CCRF-CEM leukemia it was 14.4%; in the assay on MOLT-4 leukemia, 48.5%.
As for `COc1cc(C2c3cc4c(cc3C(O)C(CO)C2CO)OCO4)cc(OC)c1OC` (centres undefined), the growth is 61.2% in the assay on HCT-15 colon; 5.41% (active) in the assay on HT29 colon; 35.8% in the assay on SNB-19 CNS; 25.3% in the assay on PC-3 prostate; 40.8% in the assay with UACC-62 melanoma; 43.8% in the assay with LOX IMVI melanoma. The growth was 44.1% with SK-MEL-28 melanoma; 32.2% with SK-MEL-2 melanoma; 7.57% (active) with EKVX NSCLC; 46.1% with SN12C renal; 13.4% with UO-31 renal; 46.7% in the assay with TK-10 renal. Also, the growth with ACHN renal is 53.9%; with CAKI-1 renal, 65.9%; in the assay on A498 renal, -0.141% (active); with CCRF-CEM leukemia, 15.6%; in the assay on MOLT-4 leukemia, 16.8%.
Take `CCC1(C)OC(=O)NC1=O` (centres undefined): the growth was 100% in the assay with HCT-15 colon; 99.9% with HT29 colon; 108% with SNB-19 CNS; 99% in the assay on U251 CNS; 79.3% with PC-3 prostate; 98.2% with SK-MEL-5 melanoma. Besides, the growth in the assay with UACC-62 melanoma is 103%; with LOX IMVI melanoma, 94.3%; in the assay on SK-MEL-28 melanoma, 108%; in the assay with SK-MEL-2 melanoma it was 106%; with EKVX NSCLC, 101%; with UO-31 renal, 88.6%. Moreover, the growth with ACHN renal was 102%; in the assay on CAKI-1 renal, 97.8%; with A498 renal it was 125%; in the assay with CCRF-CEM leukemia, 83.1%; with MOLT-4 leukemia, 112%.
Regarding `Cc1cc(C)c2nc(C)c(C)[n+]([O-])c2c1`, the growth was 97.6% with HCT-15 colon; 96.3% in the assay on HT29 colon; 109% with SNB-19 CNS; 90.6% in the assay with U251 CNS; 72.8% in the assay with PC-3 prostate; 104% with SK-MEL-5 melanoma. Also, the growth was 105% with UACC-62 melanoma; 95.4% in the assay on LOX IMVI melanoma; 106% in the assay with SK-MEL-28 melanoma; 106% with SK-MEL-2 melanoma; 99.1% with EKVX NSCLC; 88.3% with UO-31 renal. The growth in the assay on TK-10 renal was 99.3%; in the assay with ACHN renal, 109%; in the assay on CAKI-1 renal, 96.9%; with A498 renal, 146%; in the assay with CCRF-CEM leukemia it was 66%; with MOLT-4 leukemia, 83.1%.
